Source: PubChem (several laboratories)
Rows were chosen to be rich in hits. Some 5.9% of all compounds tested hit in one or more screens of this group.
rCAG binder: molecules binding r(CAG) RNA repeats; r(CAG) RNA repeat, TO-PRO-1 dye displacement fluorescence; inhibition, % at 3 µM; actives 1.3% (n = 370,000); AID 651821;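 active = inhibition above the plate cutoff, the mean of all test compounds on that plate plus 3 SD, cut at about 35% in these data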;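 note: 0% = DMSO alone and 100% = 100 µM mitoxantrone as full dye displacement; higher means more dye released from RNA so lower well fluorescence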
ALR inh: blocks human ALR sulfhydryl oxidase activity. P55789. inhibition, % (no concentration beside the values). purified ALR, DTT oxidation, H2O2 HRP-luminol luminescence. actives 3.8% (n = 290,000);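 active = mean replicate inhibition above about 79%, with every replicate also reaching it, limit read from the data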
Rtt109 Vps75: C. albicans Rtt109 histone acetyltransferase inhibition. purified Rtt109/Vps75, ThioGlo CoA-SH fluorescence, 4 h. inhibition, % at 34.9 µM. actives 0.16% (n = 330,000). Q5AAJ8. AID 540336;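 active = inhibition of at least 50% in every replicate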
PRMT1 FP inh: inhibitors of human PRMT1; Q99873; recombinant PRMT1, activity-based probe fluorescence polarization; inhibition, % at 2.79 µM; actives 1.3% (n = 370,000);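 active = inhibition above about 21% made by adding two undisclosed values, limit read from the data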
ABHD5 PLIN5 PPI: blocks binding of human ABHD5 to perilipin-5; Q00G26+Q8WTS1; Split G. princeps luciferase complementation, luminescence, 4 h; inhibition, % at 4 µM; actives 0.78% (n = 360,000);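 active = inhibition above the mean inhibition across every tested compound plus 3 SD, cut at about 22% in these data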;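 note: 0% = DMSO only wells and the 100% control is not disclosed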
Target sequence (Q00G26 whole entry, looked up): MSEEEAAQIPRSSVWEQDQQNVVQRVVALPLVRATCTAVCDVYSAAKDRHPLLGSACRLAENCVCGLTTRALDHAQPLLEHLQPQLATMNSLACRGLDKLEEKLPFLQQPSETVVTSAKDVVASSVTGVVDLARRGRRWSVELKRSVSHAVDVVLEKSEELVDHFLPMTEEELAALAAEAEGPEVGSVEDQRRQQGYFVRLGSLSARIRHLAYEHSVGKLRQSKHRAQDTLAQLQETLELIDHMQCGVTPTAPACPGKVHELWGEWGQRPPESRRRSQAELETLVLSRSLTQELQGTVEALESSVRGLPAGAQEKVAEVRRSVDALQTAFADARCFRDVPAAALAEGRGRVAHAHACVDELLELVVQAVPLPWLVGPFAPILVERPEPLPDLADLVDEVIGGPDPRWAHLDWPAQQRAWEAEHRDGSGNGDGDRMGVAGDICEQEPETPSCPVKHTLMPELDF
Target sequence (Q8WTS1 whole entry, looked up): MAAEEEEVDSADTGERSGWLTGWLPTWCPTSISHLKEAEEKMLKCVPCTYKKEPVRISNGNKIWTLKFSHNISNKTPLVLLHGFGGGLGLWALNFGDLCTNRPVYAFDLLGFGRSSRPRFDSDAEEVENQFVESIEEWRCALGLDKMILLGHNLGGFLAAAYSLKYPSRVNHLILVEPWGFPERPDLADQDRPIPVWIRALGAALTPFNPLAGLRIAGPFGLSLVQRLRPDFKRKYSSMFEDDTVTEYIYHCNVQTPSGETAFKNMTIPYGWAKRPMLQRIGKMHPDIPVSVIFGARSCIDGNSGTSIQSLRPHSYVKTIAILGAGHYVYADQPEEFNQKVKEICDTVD
LANA-H2B inh: blocks KSHV LANA binding to histone H2A/H2B; cell-free LANA-H2A/H2B peptide, fluorescence polarization; Q9QR71; actives 0.6% (n = 320,000); inhibition, % (concentration not given with the values); in the data active = inhibition mostly above about 10%, no sharp cut-off; inactive = mostly below about 6.7%
* = called active by the depositor; ? = inconclusive; nt = not tested or not shown; + = active, no number.

SMILES	rCAG binder	ALR inh	Rtt109 Vps75	PRMT1 FP inh	ABHD5 PLIN5 PPI	LANA-H2B inh
c1ccc(-n2cnc3cc(NCc4ccccn4)ccc32)cc1	-2.2	99.6*	-1.0	3.7	-9.3	1.7
CCN(CC)CCn1c(SCC(=O)NCCC2=CCCCC2)nc2c(sc3ccccc32)c1=O	-2.0	-11.9	13.5	21.7*	2.7	0.1
CCOC(=O)c1cc(-c2ccc(/C=C3/C(=O)NC(=O)C(C#N)=C3C)o2)ccc1Cl	14.4	-20.3	24.3	4.6	-6.8	5.9
NC(=O)c1cccc2ccccc12	-0.6	-12.2	-16.2	-5.7	-0.1	-4.2
COc1ccc(NC(=O)CC2C(=O)N(c3ccc(Cl)cc3)C(=S)N2CCc2ccccn2)cc1 (stereo not given)	7.8	98.2*	11.0	3.8	1.4	-3.4
CCN(CC)c1ccc(CN2CCC(C(=O)NCc3ccc(C)cc3)CC2)cc1	-7.5	81.8*	9.0	0.1	1.3	7.0
CCCCCCCCN1C(=O)[C@@H](CC(=O)NCC23CC4CC(CC(C4)C2)C3)C[C@@]2(C(=O)OC)C1=C[C@H](COCc1ccccc1)O[C@@H]2C	10.7	nt	nt	0.8	nt	nt
C=CCNC(=S)NNC(=O)CSc1nc2ccccc2s1	2.9	36.2	-5.0	5.0	-6.4	6.1
NC(=O)C1CCN(C(=O)COc2ccc(Nc3ccccc3)cc2)CC1	4.7	99.5*	4.3	11.1	-3.6	-1.4
CCOc1ccccc1/C=C/C(=O)c1ccc(Cl)cc1	1.4	nt	7.5	-2.8	2.5	-3.7
O=C1C(Cl)=C(N2CCOCC2)C(=O)N1c1cccc(C(F)(F)F)c1	-2.2	12.3	?	21.6*	-1.3	1.7
COc1ccc(C(NC(=O)c2ccco2)c2ccc(OC)c(OC)c2)cc1 (stereo not given)	-1.7	-2.1	4.1	0.9	3.6	2.0
COC(=O)c1ccccc1NC(=S)NC(=O)c1ccccc1C	-1.0	97.4*	-8.4	3.4	3.0	-4.9
CC(=O)c1ccc(N2CCN(CC(O)COC(c3ccccc3)c3ccccc3)CC2)cc1 (stereo not given)	-0.2	-5.4	54.7*	2.9	3.1	-3.6
COC(=O)[C@H](C(C)C)N1Cc2nnn(CC3CCCCC3)c2-c2ccccc2S1(=O)=O	-1.7	nt	nt	-1.1	nt	nt
CCC(C)NC(=O)c1ccc2c(SCC(=O)O)c3c(nc2c1)CCCC3 (stereo not given)	-1.4	97.4*	-7.1	-3.8	-0.5	3.4
COc1ccc(CCNC(=O)CCNC(=O)N2CC(=O)Nc3ccccc32)cc1OC	-3.3	0.4	3.8	0.7	-1.9	-0.8
N#C/C(=C/c1ccc(N2CCOCC2)o1)c1ccc(Br)cc1	15.0	91.9*	25.7	8.9	63.2*	-0.1
N#C/C(=C\c1c(F)cccc1Cl)c1nn(-c2ccccc2)c(-n2cccc2)c1C#N	8.1	-2.7	-9.3	0.7	21.2	3.6
O=C(c1cccc(S(=O)(=O)N2CCc3ccccc3C2)c1)N1CCN(c2ccc(O)cc2)CC1	10.7	94.6*	-0.5	5.2	6.9	1.2
COc1ccc(NC(=O)CSc2ccc(F)cc2)cc1S(=O)(=O)N1CCCCC1	-0.1	-1.6	-0.3	-0.1	3.5	-0.3
O=C1CNC(=S)N1CCc1ccc(O)c(O)c1	1.7	99.7*	nt	5.4	-7.5	-1.5
COc1ccc(C(=O)n2cc(C(=O)c3cc(C)ccc3O)cn2)cc1OC	-2.1	30.1	4.8	2.2	0.3	-1.9
NCC12CC3CC(C1)CC(c1ccc(Cl)cc1)(C3)C2	15.7	-20.8	50.9*	2.3	7.7	-6.7
Cc1sc(NC(=O)CCl)c(C(=O)c2ccccc2)c1C	-0.8	98.9*	4.1	5.5	1.8	-5.2
SMILES	rCAG binder	ALR inh	Rtt109 Vps75	PRMT1 FP inh	ABHD5 PLIN5 PPI	LANA-H2B inh
CCN(CC)c1ccc(/C=C2\SC(N)=NC2=O)cc1	-12.4	98.6*	-2.5	-8.3	0.6	-6.6
COC(=O)c1cc2c(c3c4cc(C)ccc4n(S(=O)(=O)c4ccc(C)cc4)c13)C(=O)N(C)C2	10.0	nt	nt	2.3	nt	nt
CCOc1ccc2nc(SCC(=O)Nc3cccc(S(=O)(=O)NC4=NCCCCC4)c3)[nH]c2c1	13.8	91.7*	-4.0	5.8	-5.2	0.4
Nc1ccc(C23CC4CC(CC(O)(C4)C2)C3)cc1	-1.5	nt	-1.5	1.7	9.7	0.3
O=C(CSCCc1ccccn1)Nc1ccccn1	0.4	98.2*	-16.4	6.3	-5.6	1.4
CCn1c(NCc2cc(OC)ccc2OC)nc2ccccc21	-2.4	3.7	-0.9	-0.2	5.0	-0.8
COc1ccc(OC)c(Nc2ncnc3sccc23)c1	2.3	-37.2	17.6	-4.3	6.7	-3.6
COc1cccc(C=Nc2ccc3c(c2)OCCO3)c1O	nt	87.4*	12.6	nt	6.0	1.1
CCOC(=O)c1c(N)sc2c(O)c(Br)ccc12	5.8	97.7*	2.7	6.1	0.4	-0.8
O=C(NCc1ccc(F)cc1)c1cc(C2CCCCN2C(=O)CCCc2ccccc2)on1 (stereo not given)	1.1	nt	nt	0.9	5.1	nt
O=C(Nc1ccc(Cl)cc1Cl)c1cccc(N2C(=O)C=CC2=O)c1	10.7	9.1	3.5	88.1*	14.7	1.6
CC(C)=CCCC1=CC[C@H]2[C@@H](C1)C(C(C)C)=CC(=O)[C@@]2(C)O	-1.3	nt	nt	-1.3	nt	nt
CCn1nccc1NC(=O)c1ccc2sc([C@@H]3O[C@H](CO)[C@H](O)[C@H](O)[C@H]3O)nc2c1	1.7	nt	nt	0.9	4.3	nt
N#C/C(=C\c1c(Cl)cccc1Cl)c1nn(-c2ccccc2)c(-n2cccc2)c1C#N	8.3	0.3	56.1*	-3.1	14.8	1.1
CC(=O)c1ccc(Sc2ccccc2)c([N+](=O)[O-])c1	0.6	-6.8	-9.7	-4.0	-3.3	0.0
Cn1c(NCc2cccc(Br)c2)nc2ccccc21	-2.5	93.0*	3.2	-1.8	1.3	0.2
COc1ccc(-n2cc(-c3ccccc3)[nH]c2=S)c(OC)c1	8.8	90.1*	-1.9	20.0	1.0	6.0
CCOC(=O)[C@@H]1c2[nH]c3ccccc3c2C[C@@]2(C(=O)OC)C=CCN12	9.1	nt	nt	11.1	nt	nt
O=C(/C=C\Nc1ccc2c(c1)OCO2)c1cccs1	0.3	96.1*	2.0	10.2	-2.7	-0.4
CCOC(=O)[C@@]12CN(C(=O)OC(C)(C)C)CC=C1N(Cc1ccc(OC)cc1)C(=O)[C@H]2CC(=O)NCCC(C)C	-1.8	nt	nt	1.9	nt	nt
O=C(CCc1ccccc1-c1ccccc1CCNC(=O)c1c(F)cccc1F)NCc1ccccc1	0.9	nt	nt	-2.1	nt	nt
CCN(C(=O)CN1CCCCCC1)c1c(N)n(Cc2ccccc2)c(=O)[nH]c1=O	4.2	-4.1	12.6	0.1	-4.8	-0.7
Cc1ccc(OC(=O)N(C)C[C@@H]2OCc3cn(nn3)CCCC(=O)N([C@@H](C)CO)C[C@H]2C)cc1	0.7	nt	nt	0.7	2.4	nt
CCN1/C(=C/c2ccc3cc(C)ccc3[n+]2CC)Sc2cc(C)ccc21	-12.4	nt	82.0*	-5.7	14.2	nt
